The record followed here is PubChem BioAssay.

Structures are written as SMILES. Values without a mark were called inactive. This is one part of the list. Active and inactive are the calls of the source.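 Rule for the calls, unless noted: active = mean inhibition over 43.08%, the solvent-only control mean plus 3 SD; inactive = the rest.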

In assay [1] the target is Nuclear receptor coactivator 3 (Homo sapiens) (UniProt Q9Y6Q9). The assay can be described thus: NCOA3 GAL4-fusion reporter inhibition – cell-based, luminescence, quadruplicate, confirmation (AID 588792).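 Note: 0% = DMSO treated cells and 100% = gossypol at 36 µM.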 The conditions noted are these: HEK293 GAL4-SRC3 luciferase reporter, at 3.6 µM, stronger effect = higher value. Background: Reporter assays use an easily measured gene product as a stand-in for the process of interest.

The test system of assay [2] is transactivating tegument protein VP16 (Human herpesvirus 1), Gal4-VP16 luciferase reporter. The assay can be described thus: repression of VP16-driven luciferase reporter – cell-based, luminescence, high throughput, counter-screen for SRC3 inhibitor project (AID 588794; in the data active = inhibition above about 30%). The conditions noted are these: mammalian cells, at 3.6 µM, stronger effect = higher value.
Assay [3] deals with Nuclear receptor coactivator 1 (Homo sapiens) (UniProt Q15788). The assay can be described thus: NCOA1 GAL4-fusion reporter inhibition – cell-based, luminescence, quadruplicate, confirmation (AID 588820;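 active = mean inhibition above 46.68%, the untreated control wells mean plus 3 SD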;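 note: 0% = DMSO wells and 100% = gossypol 36 µM treated wells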). The conditions noted are these: HEK293 GAL4-SRC1 luciferase reporter, at 3.6 µM, stronger effect = higher value.
Assay [4] in a line: repression of VP16-driven luciferase reporter – cell-based, luminescence, high throughput, counter-screen for SRC1 inhibitor project (AID 588824; in the data active = inhibition above about 25%). The conditions noted are these: cell-based VP16 transactivation luciferase luminescence; at 3.6 µM; stronger effect = higher value.
In assay [5] the test system is transactivating tegument protein VP16 (Human herpesvirus 1). The assay can be described thus: compounds suppressing VP16-driven luciferase signal – cell-based, luminescence, single concentration, counter-screen for SRC2 inhibitor project (AID 652007; in the data active = inhibition above about 36%). The conditions noted are these: cell-based VP16 transactivation luciferase reporter, at 8.9 µM, stronger effect = higher value. On the technique in general: The purpose of a counterscreen is to sort out artefacts and off-target activity.

Assay [6] addresses Nuclear receptor coactivator 2 (Homo sapiens) (UniProt Q15596). The assay can be described thus: inhibition of GAL4-SRC2 driven luciferase expression – cell-based, luminescence, HEK293, triplicate, confirmation (AID 652008;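 active = mean inhibition above 46.5%, the solvent-only control mean plus 3 SD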;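 note: 0% = DMSO-treated cells and 100% = Gossypol at 36 µM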). The conditions noted are these: HEK293 GAL4-SRC2 luciferase reporter, at 8.9 µM, stronger effect = higher value.
Assay [7] is described as follows: StAR promoter reporter inhibitors, counter-screen for LRH-1 inverse agonist project, cell-based, luminescence, high throughput (AID 651611; in the data active = inhibition above about 28%). The conditions noted are these: StAR promoter luciferase reporter counterscreen, at 3.6 µM, stronger effect = higher value.
Assay [8] has as its target Nuclear receptor subfamily 5 group A member 2 (Homo sapiens) (UniProt O00482). As to the kind of experiment: NR5A2 activity suppression in reporter cells – cell-based, luminescence, confirmation (AID 651613; in the data active = inhibition above about 42%;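 note: HEK293T cells co-transfected with LRH-1 and StAR promoter luciferase reporter; 0% = vehicle wells and 100% = parental cells lacking receptor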). The conditions noted are these: cell-based LRH-1 luciferase reporter, inverse agonism; at 3.6 µM; stronger effect = higher value.
Assay [9] deals with Steroidogenic factor 1 (Homo sapiens) (UniProt Q13285). As to the kind of experiment: inverse agonism at SF1 nuclear receptor – cell-based, luminescence, high throughput, counter-screen for LRH-1 inverse agonist project (AID 651614; in the data active = inhibition above about 44%;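 note: cells cotransfected with StAR promoter reporter and SF1 expression vector; 0% = vehicle on cells with receptor and 100% = vehicle on cells lacking receptor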). The conditions noted are these: cell-based SF1 luciferase reporter, at 3.6 µM, stronger effect = higher value.
A short description of assay [10]: compounds suppressing VP16-driven luciferase signal – cell-based, luminescence, high throughput, counter-screen for LRH-1 inverse agonist project (AID 651615; in the data active = inhibition above about 33%). The conditions noted are these: Gal4-VP16 luciferase reporter cells, at 3.6 µM, stronger effect = higher value.
Assay [11] in a line: VP16-driven transactivation reporter suppression – cell-based, luminescence, HEK293, counter-screen for COUP-TFII antagonist project (AID 687007; in the data active = inhibition above about 13%). The conditions noted are these: HEK293 Gal4-VP16 luciferase reporter, at 8.5 µM, stronger effect = higher value.
The target of assay [12] is COUP transcription factor 2 (Homo sapiens) (UniProt P24468). As to the kind of experiment: retest of COUP-TFII reporter suppressors – cell-based, luciferase reporter, HEK293, triplicate, confirmation (AID 687008;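 active = mean inhibition over three repeats above a set limit taken from the earlier primary screen, cut at about 38% in these data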;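 note: 100% = cells given the luciferase reporter alone without the COUP-TF2 vector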). The conditions noted are these: HEK293 NGFI-A luciferase reporter, luminescence; at 8.5 µM; stronger effect = higher value.

Sequence of Nuclear receptor coactivator 3 (Homo sapiens) (Q9Y6Q9 whole entry, looked up, the tested form may be a part): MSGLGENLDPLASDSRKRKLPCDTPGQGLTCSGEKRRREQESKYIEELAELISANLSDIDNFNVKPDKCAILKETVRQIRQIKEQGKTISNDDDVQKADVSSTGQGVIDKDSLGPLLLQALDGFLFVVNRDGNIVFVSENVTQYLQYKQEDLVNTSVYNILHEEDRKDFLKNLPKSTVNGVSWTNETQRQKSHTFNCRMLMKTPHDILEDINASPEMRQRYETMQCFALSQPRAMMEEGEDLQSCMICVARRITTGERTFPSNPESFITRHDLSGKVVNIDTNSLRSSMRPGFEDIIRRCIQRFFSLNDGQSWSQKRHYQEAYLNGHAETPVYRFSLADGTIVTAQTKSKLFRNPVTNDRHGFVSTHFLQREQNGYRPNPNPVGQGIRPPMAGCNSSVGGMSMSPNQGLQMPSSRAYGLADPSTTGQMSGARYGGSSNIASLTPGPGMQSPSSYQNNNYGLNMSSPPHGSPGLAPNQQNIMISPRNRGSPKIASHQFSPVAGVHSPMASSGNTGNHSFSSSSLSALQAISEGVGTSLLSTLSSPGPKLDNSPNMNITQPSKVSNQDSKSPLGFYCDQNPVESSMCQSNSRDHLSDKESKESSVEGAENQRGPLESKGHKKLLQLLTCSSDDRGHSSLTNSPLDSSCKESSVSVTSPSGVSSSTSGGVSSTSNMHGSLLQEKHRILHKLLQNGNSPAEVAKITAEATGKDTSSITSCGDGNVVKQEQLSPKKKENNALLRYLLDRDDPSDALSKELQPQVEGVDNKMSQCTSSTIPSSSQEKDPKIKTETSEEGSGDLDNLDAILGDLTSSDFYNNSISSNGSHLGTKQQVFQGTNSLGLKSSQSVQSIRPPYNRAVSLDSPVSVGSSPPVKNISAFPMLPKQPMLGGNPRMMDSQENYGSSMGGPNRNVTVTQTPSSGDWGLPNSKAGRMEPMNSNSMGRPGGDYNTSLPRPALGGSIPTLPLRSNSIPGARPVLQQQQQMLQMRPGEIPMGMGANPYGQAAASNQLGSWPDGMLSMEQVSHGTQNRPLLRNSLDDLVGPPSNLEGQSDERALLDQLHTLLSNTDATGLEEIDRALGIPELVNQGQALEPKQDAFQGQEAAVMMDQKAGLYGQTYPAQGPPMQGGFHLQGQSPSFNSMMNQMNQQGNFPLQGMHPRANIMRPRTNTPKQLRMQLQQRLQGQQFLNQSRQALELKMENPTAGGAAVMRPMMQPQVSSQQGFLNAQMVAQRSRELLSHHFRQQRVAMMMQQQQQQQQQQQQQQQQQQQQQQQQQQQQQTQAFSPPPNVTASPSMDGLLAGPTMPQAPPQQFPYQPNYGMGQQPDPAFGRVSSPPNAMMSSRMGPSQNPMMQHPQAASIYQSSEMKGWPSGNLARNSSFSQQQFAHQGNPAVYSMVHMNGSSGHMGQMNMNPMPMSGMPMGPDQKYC
Sequence of Steroidogenic factor 1 (Homo sapiens) (Q13285 whole entry, looked up, the tested form may be a part): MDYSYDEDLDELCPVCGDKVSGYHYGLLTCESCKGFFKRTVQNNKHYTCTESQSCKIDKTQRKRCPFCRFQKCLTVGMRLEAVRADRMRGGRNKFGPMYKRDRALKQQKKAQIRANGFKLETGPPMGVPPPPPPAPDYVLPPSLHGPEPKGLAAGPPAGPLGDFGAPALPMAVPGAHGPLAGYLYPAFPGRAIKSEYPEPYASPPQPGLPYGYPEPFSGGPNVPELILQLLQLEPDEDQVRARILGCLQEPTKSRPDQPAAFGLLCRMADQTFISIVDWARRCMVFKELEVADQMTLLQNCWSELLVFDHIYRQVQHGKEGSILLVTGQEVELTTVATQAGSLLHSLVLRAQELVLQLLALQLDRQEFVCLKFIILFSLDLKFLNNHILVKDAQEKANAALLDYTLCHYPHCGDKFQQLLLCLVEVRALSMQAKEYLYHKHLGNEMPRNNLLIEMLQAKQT
Sequence of Nuclear receptor coactivator 1 (Homo sapiens) (Q15788 whole entry, looked up, the tested form may be a part): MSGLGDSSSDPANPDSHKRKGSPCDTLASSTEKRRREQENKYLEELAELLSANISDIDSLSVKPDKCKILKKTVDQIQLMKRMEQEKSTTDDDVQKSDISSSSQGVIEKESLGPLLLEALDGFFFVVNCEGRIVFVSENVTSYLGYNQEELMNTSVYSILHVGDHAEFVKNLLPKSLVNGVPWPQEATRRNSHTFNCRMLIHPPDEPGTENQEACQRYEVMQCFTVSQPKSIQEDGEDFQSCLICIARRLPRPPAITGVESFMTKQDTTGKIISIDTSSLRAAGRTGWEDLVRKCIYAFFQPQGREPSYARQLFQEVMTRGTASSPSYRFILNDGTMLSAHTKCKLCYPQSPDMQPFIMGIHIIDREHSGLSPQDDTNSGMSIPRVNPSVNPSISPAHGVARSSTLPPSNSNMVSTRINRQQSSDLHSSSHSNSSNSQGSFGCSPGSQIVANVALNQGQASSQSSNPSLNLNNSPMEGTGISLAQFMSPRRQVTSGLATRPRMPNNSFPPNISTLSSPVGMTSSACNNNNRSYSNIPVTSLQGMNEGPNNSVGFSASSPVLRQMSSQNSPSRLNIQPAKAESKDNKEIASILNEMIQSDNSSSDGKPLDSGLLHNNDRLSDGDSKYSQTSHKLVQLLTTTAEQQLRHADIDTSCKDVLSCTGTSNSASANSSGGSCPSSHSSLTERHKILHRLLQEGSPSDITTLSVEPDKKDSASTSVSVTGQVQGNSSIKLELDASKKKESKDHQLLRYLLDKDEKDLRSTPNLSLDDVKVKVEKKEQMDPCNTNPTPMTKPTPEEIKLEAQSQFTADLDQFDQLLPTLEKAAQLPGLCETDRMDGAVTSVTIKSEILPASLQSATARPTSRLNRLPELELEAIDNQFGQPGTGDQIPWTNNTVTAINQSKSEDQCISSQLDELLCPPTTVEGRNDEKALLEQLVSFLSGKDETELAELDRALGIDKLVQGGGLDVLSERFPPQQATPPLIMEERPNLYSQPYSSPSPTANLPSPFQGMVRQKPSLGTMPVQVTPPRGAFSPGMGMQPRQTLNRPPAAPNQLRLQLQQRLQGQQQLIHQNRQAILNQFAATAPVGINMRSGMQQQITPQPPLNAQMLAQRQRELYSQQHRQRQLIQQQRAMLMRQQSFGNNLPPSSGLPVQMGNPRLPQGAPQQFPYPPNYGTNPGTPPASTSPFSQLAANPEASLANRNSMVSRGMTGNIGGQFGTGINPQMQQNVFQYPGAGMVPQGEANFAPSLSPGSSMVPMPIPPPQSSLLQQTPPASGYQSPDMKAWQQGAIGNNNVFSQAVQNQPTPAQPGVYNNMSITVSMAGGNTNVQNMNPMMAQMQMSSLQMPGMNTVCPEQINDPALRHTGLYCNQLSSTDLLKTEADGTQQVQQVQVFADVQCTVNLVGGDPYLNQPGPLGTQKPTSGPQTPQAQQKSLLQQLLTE
Sequence of Nuclear receptor coactivator 2 (Homo sapiens) (Q15596 whole entry, looked up, the tested form may be a part): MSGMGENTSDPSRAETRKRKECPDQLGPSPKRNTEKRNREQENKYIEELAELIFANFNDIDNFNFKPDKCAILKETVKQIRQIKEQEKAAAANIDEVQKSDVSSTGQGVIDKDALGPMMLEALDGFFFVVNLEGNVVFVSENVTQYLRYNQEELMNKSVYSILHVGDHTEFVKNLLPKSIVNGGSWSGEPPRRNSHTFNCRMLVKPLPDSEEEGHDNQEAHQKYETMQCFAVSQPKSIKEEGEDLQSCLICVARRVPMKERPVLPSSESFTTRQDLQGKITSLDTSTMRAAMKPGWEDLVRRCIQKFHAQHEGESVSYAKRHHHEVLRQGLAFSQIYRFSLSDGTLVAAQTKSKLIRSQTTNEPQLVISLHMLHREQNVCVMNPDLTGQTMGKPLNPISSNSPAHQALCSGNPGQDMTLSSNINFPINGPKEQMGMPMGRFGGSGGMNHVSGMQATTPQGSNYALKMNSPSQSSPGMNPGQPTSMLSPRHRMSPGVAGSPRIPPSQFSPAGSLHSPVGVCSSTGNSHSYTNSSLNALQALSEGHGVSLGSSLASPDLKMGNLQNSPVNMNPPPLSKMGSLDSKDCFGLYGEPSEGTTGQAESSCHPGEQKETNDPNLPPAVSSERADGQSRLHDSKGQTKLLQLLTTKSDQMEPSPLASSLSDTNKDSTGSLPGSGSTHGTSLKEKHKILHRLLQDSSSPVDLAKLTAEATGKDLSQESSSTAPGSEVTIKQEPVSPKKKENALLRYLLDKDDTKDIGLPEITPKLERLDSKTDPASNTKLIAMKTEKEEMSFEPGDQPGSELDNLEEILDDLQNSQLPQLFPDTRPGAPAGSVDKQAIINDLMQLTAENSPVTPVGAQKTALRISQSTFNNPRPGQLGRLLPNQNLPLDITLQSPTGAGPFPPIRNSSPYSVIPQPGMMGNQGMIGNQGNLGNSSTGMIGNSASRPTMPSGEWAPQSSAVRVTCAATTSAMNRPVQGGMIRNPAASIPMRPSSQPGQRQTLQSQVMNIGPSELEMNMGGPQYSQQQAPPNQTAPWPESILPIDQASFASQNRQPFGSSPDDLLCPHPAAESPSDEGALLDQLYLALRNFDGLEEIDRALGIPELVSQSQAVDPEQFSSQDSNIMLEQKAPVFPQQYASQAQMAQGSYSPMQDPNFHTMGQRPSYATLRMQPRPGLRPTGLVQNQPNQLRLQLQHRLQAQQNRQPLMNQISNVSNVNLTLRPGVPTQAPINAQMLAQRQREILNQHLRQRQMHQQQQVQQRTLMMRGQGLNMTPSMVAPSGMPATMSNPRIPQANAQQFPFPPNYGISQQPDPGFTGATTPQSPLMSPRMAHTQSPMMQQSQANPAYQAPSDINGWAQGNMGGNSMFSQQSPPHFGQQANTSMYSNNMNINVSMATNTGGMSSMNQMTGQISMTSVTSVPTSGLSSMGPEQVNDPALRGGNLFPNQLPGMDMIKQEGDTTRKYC

The inhibition is the drop in the measured response relative to a control, in per cent. Regarding `Brc1ccc2ncnc(Nc3ccc(N4CCOCC4)cc3)c2c1`, the inhibition in assay [1] was 57.9% (active); in assay [2], 31.9% (active); in assay [3] it was 59.7% (active); in assay [4], 35.3% (active); in assay [5] it was -2.24%; in assay [6], 39.9%.

`O=C(NCCc1ccccc1F)c1ccc2c(c1)OCCO2`: the inhibition in assay [1] is 67.2% (active); in assay [2], 57.6% (active); in assay [3], -11.5%; in assay [4] it was 54.6% (active); in assay [7], 65.5% (active); in assay [8] it was 55.3% (active). The inhibition in assay [9] is 72.4% (active); in [10], 60.5% (active); in assay [5], 74.1% (active); in assay [6], 89.9% (active).

On to `c1ccc(CCc2nn3c(-c4ccncc4)nnc3s2)cc1`, for which the inhibition is 68.4% (active) in assay [1]; 47.2% (active) in assay [2]; 57.3% (active) in [3]; 41.1% (active) in assay [4]; 1.28% in assay [5]; 50.8% (active) in assay [6].

For the molecule `CC(C)(CO)CNc1ccn2nccc2n1`, the inhibition in assay [1] was 49.3% (active); in [2] it was 35.4% (active); in [3] it was 67.4% (active); in assay [4], 41% (active); in assay [5], -7.15%; in assay [6], 27.5%.

Turning to `COc1ccc(CC(=O)Nc2cccc(-c3nnc(-c4ccccc4)o3)c2)cc1OC`, the inhibition is 10.5% in assay [1]; 32.9% (active) in [2]; -12.5% in assay [3]; 41.1% (active) in [4]; 27.1% in assay [5]; 68.5% (active) in assay [6].

As to `CCN(c1ccc(OC)cc1)c1ncnc2nc[nH]c12`, the inhibition in assay [1] is 66.8% (active); in assay [2], 45.6% (active); in assay [3], 67.2% (active); in [4] it was 48.6% (active); in assay [5] it was -3.42%; in assay [6], 45.7%.

Turning to `COCCn1c(C)cc(C2=NNC(=NC3CC3)SC2)c1C`, the inhibition in assay [1] was 91.2% (active); in assay [2], 87.2% (active); in [3], 85.7% (active); in assay [4] it was 86.1% (active); in assay [5] it was 90.8% (active); in assay [6], 96.7% (active).

Consider `CN(C)C(=O)c1cccc(-c2cnc3sc(NCc4ccc5c(c4)OCO5)nn23)c1`, for which the inhibition in assay [1] was 53.2% (active); in assay [2], 35.7% (active); in [3] it was 51.8% (active); in assay [4], 33.7% (active); in assay [5], 8.86%; in assay [6], 62.2% (active).

Consider `CCc1ccc(/C=C2\SC(=S)N(CCCC(=O)NCCCN3CCOCC3)C2=O)cc1`, for which the inhibition is 42.4% in [1]; 21.1% in assay [2]; 35.1% in assay [3]; 8.83% in [4]; 82.6% (active) in assay [5]; 93.6% (active) in [6].

On to `Brc1ccc2ncnc(NCc3cccnc3)c2c1`, for which the inhibition in assay [1] was 70.6% (active); in assay [2], 44% (active); in assay [3], 55.9% (active); in assay [4] it was 42.8% (active); in [5], -3.67%; in assay [6], 39.8%.

As to `Clc1ccccc1C1=Nn2c(nnc2-c2ccncc2)SC1`, the inhibition in assay [1] is 78.3% (active); in [2] it was 52.6% (active); in assay [3], 73.9% (active); in [4], 55.2% (active); in assay [5], 7.16%; in assay [6] it was 46%.

In the case of `CC(C)(C)OC(=O)NCCCCCNC(=O)c1nc[nH]c1C(=O)NCCCCCNC(=O)OC(C)(C)C`, the inhibition in assay [1] is 5.02%; in assay [2], 13.7%; in assay [3], -20%; in assay [4] it was 35.1% (active); in [5], 24.2%; in assay [6] it was 34.1%.

For the molecule `Nc1ncc([N+](=O)[O-])c(N2CCCCCC2)n1`, the inhibition in assay [1] is 76.5% (active); in [2] it was 50.2% (active); in assay [3] it was 67.5% (active); in assay [4] it was 51.2% (active); in assay [5] it was 4.49%; in assay [6], 57.3% (active).

For the molecule `O[C@@H]1[C@@H](O)C=C2CCN3Cc4cc5c(cc4[C@H]1C23)OCO5` (stereo partly drawn), the inhibition in [1] is 84.3% (active); in assay [2], 77.5% (active); in assay [3], 48.1% (active); in [4] it was 76.7% (active); in assay [8], 105% (active); in [9] it was 93.4% (active). Besides, the values for the inhibition in assay [5] and in assay [6] were 15.7% and -13.8%, respectively.

Take `NC(=S)NN=C1c2cc(OCCN3CCOCC3)ccc2-c2ccc(OCCN3CCOCC3)cc21`: the inhibition in [1] is 53.8% (active); in [2], 68.8% (active); in assay [3], 8.8%; in assay [4], 65.2% (active); in assay [7], 89.9% (active); in assay [8], 96.3% (active). Moreover, the inhibition in [9] was 82.2% (active); in [10], 91.7% (active); in assay [5], 68.6% (active); in [6], 58.9% (active).

For `Nc1nc(=S)c2ncn([C@@H]3O[C@H](CO)[C@@H](O)[C@H]3O)c2[nH]1`, the inhibition was 67.6% (active) in assay [1]; 23.3% in assay [2]; 11.8% in assay [3]; 29.9% (active) in assay [4]; 77.2% (active) in [8]; 48.2% (active) in [9].

Turning to `Cn1nnnc1Sc1ncnc2scc(-c3cccc(Br)c3)c12`, the inhibition was 31.4% in assay [1]; 43.7% (active) in [2]; 43.3% in assay [3]; 47.5% (active) in assay [4]; 9.2% in assay [5]; 55.7% (active) in assay [6].

Consider `CCc1nc(N)nc(N)c1-c1ccc(Cl)c([N+](=O)[O-])c1`, for which the inhibition in assay [1] is 56.7% (active); in assay [2], 24.9%; in [3], 58.2% (active); in [4] it was 25%; in assay [5], 28.1%; in assay [6], 24.5%.

As to `CC1(C)CC(N2CCN(C(c3ccccc3)c3ccccc3)CC2)=CC(=[N+]2CCCCC2)C1`, the inhibition was 91% (active) in assay [1]; 87.8% (active) in [2]; 69.5% (active) in [3]; 87.8% (active) in [4]; 80.6% (active) in [7]; 110% (active) in assay [8]. Also, the inhibition is 94.8% (active) in [9], 94.7% (active) in assay [10], 24.1% (active) in assay [11] and 86.3% (active) in assay [12].
